Reference: the supplement of paper PMC12350171
Where a name gives a salt, the structure may show the parent alone. Values without a mark were called inactive.

Experiments:
Conditions in all cases: 20 µM
[1] = system: Salmonella enterica typhimurium; test: growth AUC normalised to DMSO control (fraction of control); higher = less growth inhibition, active = hit call of the paper
In short: (§1)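 Pathogens passaged twice anaerobically were inoculated at a starting OD578 of 0.01 into pre-reduced mGAM plates with drug at 20 μM and 1% DMSO, sealed with breathable membranes. Haemophilus parainfluenzae medium was supplemented with hemin and NAD. OD578 was read hourly for 24 h, with three biological replicates. Growth-curve AUC was computed by the trapezoidal rule up to the exponential-to-stationary transition and normalised to DMSO controls on the same plate.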

Shigella flexneri = test: as above
In short: as §1

Vibrio cholerae = test: as above
In short: as §1

[2] = system: Yersinia pseudotuberculosis; test: as above
In short: as §1

P. vulgatus RND KO = test: growth AUC normalised to DMSO control (median) (fraction of control); higher = less growth inhibition, active = hit call of the paper
In short: (§2)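 In 96-well plates of mGAM seeded at OD578 0.01, strains that had been passaged twice overnight without oxygen were exposed to approved-drug library compounds at 20 μM with 1% DMSO. Hourly OD578 readings were taken for 24 h in an anaerobic incubator. The trapezoidal-rule area under the curve, with curves truncated at entry into stationary phase, was expressed relative to same-plate vehicle wells as the median of three biological replicates.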

P. vulgatus WT = test: as above
In short: as §2

[3] = system: S. enterica typhimurium WT; test: as above
In short: as §2

[4] = system: S. enterica typhimurium tolC KO; test: as above
In short: as §2
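Throughout, for growth AUC normalised to DMSO control (median): active when median AUC fell below 0.1.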

SMILES | growth AUC normalised to DMSO control [1] | growth AUC normalised to DMSO control (Shigella flexneri) | growth AUC normalised to DMSO control (Vibrio cholerae) | growth AUC normalised to DMSO control [2] | growth AUC normalised to DMSO control (P. vulgatus RND KO) | growth AUC normalised to DMSO control (P. vulgatus WT) | growth AUC normalised to DMSO control [3] | growth AUC normalised to DMSO control [4]
O=C(O)c1ccccc1OP(=O)(O)O [Fosfosal] | 0.983 | 0.984 | 0.994 | 0.988 | 1 | 1.02 | 1 | 1.01
NC(=O)c1cnccn1 [Pyrazinamide] | 0.99 | 0.92 | 0.993 | 0.99 | 0.992 | 0.993 | 0.999 | 0.999
CCCCCCCCNC(C)C(O)c1ccc(SC(C)C)cc1 (configuration not stated) [Suloctidil] | 1.02 | 0.995 | 1 | 0.937 | 0.992 | 1.02 | 1.02 | 0.997
CC[C@]12CCCN3CCc4c(n(c5ccccc45)[C@@](O)(C(=O)OC)C1)[C@@H]32 [Vincamine] | 1.02 | 0.979 | 0.995 | 0.989 | 1.02 | 1.05 | 1.02 | 1
CC(=O)S[C@@H]1CC2=CC(=O)CC[C@]2(C)[C@H]2CC[C@@]3(C)[C@@H](CC[C@@]34CCC(=O)O4)[C@H]12 [Spironolactone] | 0.983 | 0.981 | 0.954 | 1.02 | 1.02 | 1.02 | 0.998 | 0.981
CCC(=O)O[C@@H](O[P@](=O)(CCCCc1ccccc1)CC(=O)N1C[C@H](C2CCCCC2)C[C@H]1C(=O)O)C(C)C [Fosinopril] | 1 | 1.04 | 1.05 | 1 | 0.998 | 1.02 | 1 | 1.01
CCC(NC(C)C)C(O)c1ccc(O)c(O)c1 (configuration not stated) [Isoetharine mesylate salt] | 0.999 | 1 | 0.995 | 1 | 0.994 | 1.01 | 0.999 | 0.994
Cn1c(=O)c2c(ncn2CC(=O)O)n(C)c1=O [Acefylline] | 0.979 | 0.987 | 0.98 | 0.987 | 0.987 | 0.996 | 0.996 | 1.01
CCCCC(CC)CN1CN(CC(CC)CCCC)CC(C)(N)C1 (configuration not stated) [Hexetidine] | 1.04 | 1.05 | 1.02 | 1.04 | 1.02 | 1.03 | 1.02 | 0.88
CC1=C(/C=C/C(C)=C/C=C/C(C)=C/C(=O)O)C(C)(C)CCC1 [Retinoic acid] | 1 | 0.994 | 1 | 0.998 | 0.996 | 0.992 | 1 | 0.993
Cc1cc(NC(=O)C2=C(O)c3ccccc3S(=O)(=O)N2C)no1 [Isoxicam] | 0.982 | 0.974 | 0.901 | 0.984 | 0.979 | 0.975 | 0.991 | 0.993
N[C@@H](Cc1cc(I)c(Oc2cc(I)c(O)c(I)c2)c(I)c1)C(=O)O [(L) Thyroxine] | 1.01 | 1.02 | 1.03 | 1.02 | 0.994 | 1.06 | 1.02 | 0.983
O=C(N/N=C/c1ccc([N+](=O)[O-])o1)c1ccc(O)cc1 [Nifuroxazide] | 0.866 (active) | 0.189 (active) | 0.623 (active) | 0.96 | 0.883 | 0.861 | 0.924 | 0.862
NC[C@H]1O[C@H](O[C@H]2[C@H](O[C@@H]3O[C@H](CO)[C@@H](O)[C@H]3O)[C@@H](O)[C@H](N)C[C@@H]2N)[C@H](N)[C@@H](O)[C@@H]1O [Ribostamycin sulfate salt] | 0.981 | 0.918 | 0.974 | 0.995 | 0.988 | 0.986 | 0.98 | 0.99
O=C(O)c1cc(=O)c2c(OCC(O)COc3cccc4oc(C(=O)O)cc(=O)c34)cccc2o1 [Cromolyn disodium salt] | 0.98 | 0.995 | 1 | 1 | 1.03 | 1.03 | 1.02 | 0.996
NC(=O)NC1NC(=O)NC1=O (configuration not stated) [Allantoin] | 1 | 0.996 | 1.05 | 0.989 | 0.999 | 1.01 | 0.994 | 0.998
O=C(O)c1cc(-c2ccc(F)cc2F)ccc1O [Diflunisal] | 0.983 | 0.997 | 0.899 | 0.984 | 0.999 | 1.07 | 0.973 | 0.943
CCCCC1(COC(=O)CCC(=O)O)C(=O)N(c2ccccc2)N(c2ccccc2)C1=O [Suxibuzone] | 1 | 1 | 0.993 | 1.01 | 1.02 | 1.03 | 1.01 | 0.985
Nc1nc(=O)c2nc(CNc3ccc(C(=O)N[C@@H](CCC(=O)O)C(=O)O)cc3)cnc2[nH]1 [Folic acid] | 0.991 | 0.99 | 1 | 0.994 | 0.997 | 1 | 0.997 | 1.01
O=C1CCc2cc(OCCCCc3nnnn3C3CCCCC3)ccc2N1 [Cilostazol] | 0.985 | 0.971 | 0.958 | 0.989 | 0.975 | 0.98 | 1 | 0.851
CC[C@H](C)[C@H](N)C1=N[C@H](C(=O)N[C@@H](CC(C)C)C(=O)N[C@H](CCC(=O)O)C(=O)N[C@H](C(=O)N[C@H]2CCCCNC(=O)[C@H](CC(N)=O)NC(=O)[C@@H](CC(=O)O)NC(=O)[C@H](Cc3cnc[nH]3)NC(=O)[C@@H](Cc3ccccc3)NC(=O)[C@H]([C@@H](C)CC)NC(=O)[C@@H](CCCN)NC2=O)[C@@H](C)CC)CS1 [Bacitracin] | 0.996 | 0.98 | 1.15 | 0.976 | 0.137 | 0.104 | 1.01 | 1.01
Nc1ccc(/N=N/c2ccccc2)c(N)n1 [Phenazopyridine hydrochloride] | 0.969 | 0.922 | 0.927 | 0.958 | 1.03 | 1.03 | 0.989 | 0.988
NS(=O)(=O)c1cc2c(cc1C(F)(F)F)NC(Cc1ccccc1)NS2(=O)=O (configuration not stated) [Bendroflumethiazide] | 1 | 1.01 | 0.997 | 1.01 | 0.962 | 0.977 | 1.01 | 0.993
O=c1[nH]c(=O)n([C@H]2C[C@H](O)[C@@H](CO)O2)cc1F [Floxuridine] | 0.713 (active) | 0.729 (active) | 0.695 (active) | 0.44 (active) | 0.0504 (active) | 0.0573 (active) | 0.815 | 0.791
c1ccc([C@H]2CN3CCSC3=N2)cc1 [Levamisole hydrochloride] | 0.99 | 0.967 | 0.981 | 1 | 1.03 | 1.01 | 1 | 1
CN1CCC(=C2c3ccccc3Sc3ccccc32)CC1 [Pimethixene maleate] | 0.988 | 0.948 | 0.853 | 1.02 | 0.812 | 0.776 | 1 | 0.956
CNC(=C[N+](=O)[O-])NCCSCc1ccc(CN(C)C)o1 [Ranitidine hydrochloride] | 1 | 1 | 1.01 | 1.01 | 1.01 | 0.985 | 1.02 | 1.01
CC1(C)S[C@@H]2[C@H](NC(=O)[C@H](N)c3ccc(O)cc3)C(=O)N2[C@H]1C(=O)O [Amoxicillin] | 0.00744 (active) | 0.0257 (active) | 0.68 (active) | 0.0346 (active) | 0.0144 (active) | 0.0118 (active) | 0.00737 (active) | 0.00653 (active)
CN1CC2c3ccccc3Oc3ccc(Cl)cc3C2C1 (configuration not stated) [Asenapine maleate] | 0.954 | 0.974 | 0.837 (active) | 0.976 | 0.939 | 0.948 | 0.973 | 0.935
